Among all 47,000 compounds or so, about 95 (0.2%) were called active. Cut-off read from the data, not from the text of the source: active = inhibition above about 30%; inactive = the rest. Shown is part of a subset that was picked to be rich in actives.
target: Ubiquitin carboxyl-terminal hydrolase isozyme L1 (Homo sapiens) (UniProt P09936); assay: inhibitors of human UCHL1 deubiquitinase (AID 1645859); conditions: purified UCHL1, Ub-rhodamine cleavage fluorescence; at 20 µM; stronger effect = higher value
Sequence (P09936 whole entry, looked up): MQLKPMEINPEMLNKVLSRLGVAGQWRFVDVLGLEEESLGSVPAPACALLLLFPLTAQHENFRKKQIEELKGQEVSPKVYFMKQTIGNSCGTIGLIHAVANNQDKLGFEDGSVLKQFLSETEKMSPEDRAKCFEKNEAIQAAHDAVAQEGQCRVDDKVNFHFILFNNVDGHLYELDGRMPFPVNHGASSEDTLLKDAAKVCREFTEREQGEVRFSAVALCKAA

Q: Which inhibition does the source give for `CC(C)Cc1cc(-c2nn3c(-c4ccccc4Cl)nnc3s2)n[nH]1` here?
A: 5.44% (inactive)

Q: For `CC(C)c1ccc(C2CC(=O)c3cn[nH]c3C2)cc1` (stereo not drawn), which inhibition is on record?
A: 0.362% (inactive)

Q: For `Cc1sc2ncn(CC(=O)N3c4ccccc4CC3C)c(=O)c2c1C` (stereo not drawn), which inhibition is on record?
A: -2.03% (inactive)

Q: `Cc1nc(C2CCN(C(=O)C(C)(C)C)CC2)cc(N2C(=O)OCC2C(C)C)n1` (stereo not drawn) was tested. Which inhibition did it give?
A: -3.66% (inactive)

Q: With `CCc1ccc(C2CN3C(=O)CN(CCN4CCOCC4)C(=O)[C@]3(C)c3[nH]c4ccccc4c32)cc1` (stereo partly drawn) as the compound, how does the inhibition read?
A: 7.01% (inactive)

Q: `COCCC(=O)N1CCC2(C/C=C/Cc3ccccc3OCC(=O)NCCNC2=O)CC1` was tested. Which inhibition did it give?
A: 3.12% (inactive)

Q: With `CC(C(=O)Nc1ccccc1F)C1CCN(C(=O)Nc2ccccc2)CC1` (stereo not drawn) as the compound, how does the inhibition read?
A: 0.962% (inactive)

Q: How did the inhibition turn out when `CN(C(=O)CC(NC(=O)c1ccccc1)(c1ccccc1)c1ccccc1)c1ccccc1` was run?
A: 1.79% (inactive)

Q: With `O=C(C1CCN(c2nc3cccnc3s2)CC1)N1CCN(c2ncccn2)CC1` as the compound, how does the inhibition read?
A: 5.79% (inactive)

Q: With `COCCn1ccc2nc(C)c(C(=O)N3CCN(c4cc(C)ccc4C)CC3)cc2c1=O` as the compound, how does the inhibition read?
A: 1.94% (inactive)

Q: For `Cc1ccc(C)c(NC(=O)C(Sc2nnc(-c3ccccc3)n2C)c2ccccc2)c1` (stereo not drawn), which inhibition is on record?
A: 0.846% (inactive)

Q: For `O=C(NCCc1ccccc1)c1ccc2c(=O)n(Cc3ccco3)c(=O)n(Cc3cccc([N+](=O)[O-])c3)c2c1`, which inhibition is on record?
A: 23% (inactive)

Q: Which inhibition does the source give for `Cc1nc2ccccc2n(CC(=O)NCc2ccc(OC(C)C)cc2)c1=O` here?
A: -4.18% (inactive)

Q: Which inhibition does the source give for `O=C(NCCN1CCOCC1)C1CCN(c2ccc(N3CCCCC3)nn2)CC1` here?
A: -0.229% (inactive)

Q: For `Cc1nc(C2CCCN2C(=O)c2ccccn2)nc2c1CCCN2Cc1ccccn1` (stereo not drawn), which inhibition is on record?
A: -7.02% (inactive)

Q: How did the inhibition turn out when `CCc1cnc(N2CC[C@@H]3CN(CC)S(=O)(=O)[C@@H]3CC2)nc1` was run?
A: 1.62% (inactive)

Q: `COCC(=O)N1CCC(n2c(-c3ccccc3OC)nc3ccccc32)CC1` was tested. Which inhibition did it give?
A: -2.92% (inactive)

Q: Which inhibition does the source give for `O=C1C2Cc3c([nH]c4ccccc34)C(c3ccccc3)N2C(=O)CN1C1CCCCC1` (stereo not drawn) here?
A: 5.95% (inactive)

Q: `O=C(Nc1ccc2c(c1)CCC2)N1CCc2c(nc(-c3ccccc3)[nH]c2=O)C1` was tested. Which inhibition did it give?
A: -2.41% (inactive)

Q: How did the inhibition turn out when `N#Cc1ccc(Oc2nc(-c3ccccc3)nnc2-c2ccccc2)cc1` was run?
A: -0.193% (inactive)

Q: For `COc1cc(C2CC(=O)Nc3cc4c(cc32)OCO4)ccc1O` (stereo not drawn), which inhibition is on record?
A: -1.12% (inactive)

Q: Which inhibition does the source give for `O=C1CN(C(=O)c2ccc(Cl)o2)c2ccccc2N1` here?
A: -5.13% (inactive)

Q: For `CN1Cc2ccccc2CC2(CC(Nc3ccc(C(=O)O)cc3)C2)C1=O` (stereo not drawn), which inhibition is on record?
A: -3.39% (inactive)

Q: Which inhibition does the source give for `CO[C@H]1C[C@@H]2CC[C@@H](C)[C@@](O)(O2)C(=O)C(=O)N2CCCC[C@H]2C(=O)O[C@H]([C@H](C)C[C@@H]2CC[C@@H](O)[C@H](OC)C2)CC(=O)[C@H](C)/C=C(\C)[C@@H](O)[C@@H](OC)C(=O)[C@H](C)C[C@H](C)/C=C/C=CC=C1C` here?
A: 6.78% (inactive)

Q: How did the inhibition turn out when `Cc1cccc(CNC(=O)C2CCCN(S(=O)(=O)Cc3ccc(F)cc3)C2)c1` (stereo not drawn) was run?
A: 3.47% (inactive)

Q: Which inhibition does the source give for `O=C(c1cn(-c2cc(-c3nc(C4CC4)no3)ccn2)cn1)N1CCCCCC1` here?
A: -3.62% (inactive)

Q: `Cc1cc(N(C)C)nc(N2CCN(S(=O)(=O)c3ccc(-c4ccccc4)cc3)CC2)n1` was tested. Which inhibition did it give?
A: 1.74% (inactive)

Q: `COC(=O)CC[C@H]1CNC(=O)[C@@H]2[C@@H](CCN2C2CCCCC2)N1C` was tested. Which inhibition did it give?
A: 8.17% (inactive)

Q: For `Cc1nc2ccccc2n1CC(O)c1ccccc1` (stereo not drawn), which inhibition is on record?
A: -0.449% (inactive)

Q: How did the inhibition turn out when `COc1cccc(C2NC(=O)c3c(sc4c3CCC(C)C4)N2)c1O` (stereo not drawn) was run?
A: -0.199% (inactive)

Q: `O=C1N[C@H]2OCCC[C@H]2[C@H](c2cccc(CNC(=O)c3ccon3)c2)N1` was tested. Which inhibition did it give?
A: 1.68% (inactive)

Q: How did the inhibition turn out when `COc1cc(OC)cc(-c2nnc(NC(=O)c3ccc([N+](=O)[O-])o3)o2)c1` was run?
A: 1.67% (inactive)

Q: For `Cc1nccn1-c1cccc(C2CCCN(c3ncccn3)C2)n1` (stereo not drawn), which inhibition is on record?
A: -0.888% (inactive)

Q: How did the inhibition turn out when `Cc1c(-c2nn3c(-c4ccco4)nnc3s2)cccc1[N+](=O)[O-]` was run?
A: 61.3% (active)

Q: For `CNc1cncc(C2CCCN2S(=O)(=O)N2CCCC2)n1` (stereo not drawn), which inhibition is on record?
A: 1.24% (inactive)

Q: `O=C(Nc1nnc(-c2cccc([N+](=O)[O-])c2)o1)C1CCN(S(=O)(=O)c2ccc3c(c2)CCC3)CC1` was tested. Which inhibition did it give?
A: 5.08% (inactive)

Q: How did the inhibition turn out when `Cc1nc(N(C)Cc2ccccc2)c2c3c(sc2n1)CCCC3` was run?
A: -6.54% (inactive)

Q: With `O=C(Nc1nc2nc(-c3ccccc3)cc(=O)n2[nH]1)C1CCCCC1` as the compound, how does the inhibition read?
A: 4.88% (inactive)

Q: For `COc1cccc(CNC(=O)CN2C(=O)CCc3cc(Br)ccc32)c1`, which inhibition is on record?
A: 3.25% (inactive)

Q: For `Cc1ccc(NC(=O)N2CCSc3ccccc32)cc1`, which inhibition is on record?
A: -0.231% (inactive)

Q: With `CC(CC(=O)N1CCc2ccccc2C1)S(=O)(=O)c1ccc2c(c1)NC(=O)CCS2` (stereo not drawn) as the compound, how does the inhibition read?
A: -1.85% (inactive)

Q: With `CNC(=O)C1Cc2ccccc2N1S(=O)(=O)c1cccnc1` (stereo not drawn) as the compound, how does the inhibition read?
A: -8.34% (inactive)

Q: For `Cc1nc(NCCO)c2sc3nc4c(cc3c2n1)COC(C)(C)C4`, which inhibition is on record?
A: 3.92% (inactive)

Q: `CCOc1ccccc1-c1nc(-c2nnn(Cc3ccccc3)c2C)no1` was tested. Which inhibition did it give?
A: 7.54% (inactive)

Q: For `Cc1oc(C2CCN(C(=O)NC3CCCC3)CC2)nc1C(=O)N(C)C`, which inhibition is on record?
A: 1.1% (inactive)

Q: For `Cc1ccc(C(=O)N2CCc3cc(-c4csc(NC(=O)CNc5ccccc5)n4)ccc32)cc1`, which inhibition is on record?
A: -0.728% (inactive)

Q: `O=C1C(O)=C(c2ccc(O)c(O)c2)C(=O)C(O)=C1c1ccccc1` was tested. Which inhibition did it give?
A: 13.7% (inactive)

Q: With `Cc1ccc(CNC(=O)c2cc(=O)nc3sc(N4CCCC(C)C4)nn23)cc1` (stereo not drawn) as the compound, how does the inhibition read?
A: 0.655% (inactive)

Q: With `c1ccc2c(c1)NCCC(c1ccc3c(c1)OCO3)N2` (stereo not drawn) as the compound, how does the inhibition read?
A: -0.387% (inactive)

Q: For `Cc1ccc(CN2CN(C3CCN(C(=O)c4ccoc4)CC3)CC2=O)c(C)c1`, which inhibition is on record?
A: -0.0513% (inactive)

Q: `CCc1cccc(NS(=O)(=O)c2ccc3c(c2)C(C)(C)C(=O)N3)c1` was tested. Which inhibition did it give?
A: 4.05% (inactive)

Q: `CC(=O)c1ccc(S(=O)(=O)Nc2cccc(-c3nc4cccnc4s3)c2C)cc1` was tested. Which inhibition did it give?
A: 0.0973% (inactive)

Q: `CC(=O)NCc1nc(-c2ccc3c(c2)nc(C)c(=O)n3C2CCCC2)no1` was tested. Which inhibition did it give?
A: -31.3% (inactive)

Q: Which inhibition does the source give for `O=C1NC(=O)N2Cc3ccccc3CN(C(=O)c3ccc(Cl)cc3)CC12` (stereo not drawn) here?
A: 0.947% (inactive)

Q: Which inhibition does the source give for `O=C(NC1CCOCC1)N[C@H]1C[C@H]2CN(Cc3ccccc3)Cc3ccccc3CN2C1` here?
A: 1.49% (inactive)

Q: For `Cc1nc(-c2cn(C(C)C)c3ncccc23)sc1C(=O)N1CCCC1`, which inhibition is on record?
A: 1.73% (inactive)

Q: For `Cc1ccc(CNC(=O)CCCn2c(=O)c3sccc3n(CC(=O)OCc3ccccc3)c2=O)cc1`, which inhibition is on record?
A: -0.426% (inactive)

Q: How did the inhibition turn out when `O=C(NC1CC1)c1nc(-c2ccc(-n3cccc3)cc2)no1` was run?
A: 1.38% (inactive)

Q: For `FC(F)(F)c1ccc(-c2nnc(SCCOc3ccccc3)o2)cc1`, which inhibition is on record?
A: 11.1% (inactive)

Q: How did the inhibition turn out when `O=S(=O)(NC12CC3CC(CC(C3)C1)C2)c1ccc(S(=O)(=O)N2CCCCC2)cc1` was run?
A: -1.48% (inactive)

Q: Which inhibition does the source give for `Cc1ccc(Cn2cc(-c3noc(-c4ccccn4)n3)nn2)cc1` here?
A: -0.677% (inactive)

Q: Which inhibition does the source give for `CCOC(=O)C1=C(COc2ccccc2C#N)NC(=O)NC1C` (stereo not drawn) here?
A: -3.02% (inactive)

Q: Which inhibition does the source give for `Cc1nc(-c2csc(S(=O)(=O)NC3CC3)c2)no1` here?
A: -2.36% (inactive)

Q: For `CC(C)(C)c1ccc(Oc2ccc(NC(=O)c3ccc4c(c3)CCO4)cn2)cc1`, which inhibition is on record?
A: 1.03% (inactive)

Q: With `O=C(Cc1ccccc1)Nc1ccc(-c2nc3cnccc3o2)c(O)c1` as the compound, how does the inhibition read?
A: 0.256% (inactive)

Q: `Cc1nc(N2CCOCC2)ncc1-c1cc(=O)[nH]c(N2CCC(Cc3ccccc3)CC2)n1` was tested. Which inhibition did it give?
A: 5.31% (inactive)

Q: For `Cc1cc(-c2noc(-c3cc4ccccc4oc3=O)n2)c2ccccc2n1`, which inhibition is on record?
A: -0.979% (inactive)

Q: Which inhibition does the source give for `Cc1ccc(CS(=O)(=O)c2cn(CC(=O)NCc3cccnc3)c3ccccc23)cc1` here?
A: 1.32% (inactive)

Q: `Cc1ccc(C)c(S(=O)(=O)NCC(c2ccc3c(c2)CCN3C)N2CCCC2)c1` (stereo not drawn) was tested. Which inhibition did it give?
A: -2.82% (inactive)

Q: With `CCN1CCN(c2ccc(-c3nc(-c4cccc(F)c4)no3)cn2)CC1` as the compound, how does the inhibition read?
A: -1.45% (inactive)

Q: For `COC[C@H]1C[C@@H]2CN(S(=O)(=O)c3ccccc3OC)C(C)[C@H]1N2C` (stereo partly drawn), which inhibition is on record?
A: 0.608% (inactive)

Q: `O=C(C1CCCN(c2cnc3nccnc3c2)C1)N1CCCCCC1` (stereo not drawn) was tested. Which inhibition did it give?
A: -42.4% (inactive)

Q: How did the inhibition turn out when `O=C(CN1C(=O)C2CCCC2=Nc2ccccc21)Nc1ccc(F)cc1F` (stereo not drawn) was run?
A: 2.04% (inactive)

Q: Which inhibition does the source give for `Cc1ccccc1NC(=O)Cc1csc2nc(-c3ccc(F)cc3)cn12` here?
A: 6.49% (inactive)

Q: How did the inhibition turn out when `CNCC(=O)N1CCCC(c2nc(C)cc(Nc3cccc(C)n3)n2)C1` (stereo not drawn) was run?
A: 0.00326% (inactive)

Q: `O=C(Cn1c(=O)n(Cc2cccs2)c(=O)c2cc(Cl)ccc21)NCC1CCCO1` (stereo not drawn) was tested. Which inhibition did it give?
A: 0.727% (inactive)

Q: With `CC(=O)c1cccc(NC(=O)CCN(c2cc(C)cc(C)c2)S(=O)(=O)c2ccc(Cl)cc2)c1` as the compound, how does the inhibition read?
A: 5.56% (inactive)

Q: `CCOC(=O)c1noc2ncnc(Nc3ccc4c(c3)OCCO4)c12` was tested. Which inhibition did it give?
A: 2.47% (inactive)

Q: For `Cn1cc(N2CCC3(CCN(C(=O)c4ccc(F)cc4)CC3)C2=O)cn1`, which inhibition is on record?
A: 0.646% (inactive)

Q: How did the inhibition turn out when `O=c1ccc(S(=O)(=O)N2CCCCCC2)cn1Cc1ccccc1` was run?
A: -3.73% (inactive)

Q: With `Cc1nn(-c2ccc(Cl)cc2)c2c1C(c1cccc(Br)c1)N1C(=N2)N(C)c2c1c(=O)n(C)c(=O)n2C` (stereo not drawn) as the compound, how does the inhibition read?
A: -0.542% (inactive)

Q: How did the inhibition turn out when `O=C(c1ccccn1)N1C[C@@H]2C[C@H]1C[C@@H]2NS(=O)(=O)c1ccccc1` was run?
A: -1.88% (inactive)

Q: Which inhibition does the source give for `COc1ccc(OC)c(NC(=O)[C@H]2C[C@H](C)N[C@]23C(=O)Nc2c(Cl)cc(C)cc23)c1` here?
A: -6.13% (inactive)

Q: How did the inhibition turn out when `Fc1cc(F)cc(-c2noc3ncnc(N(Cc4ccco4)CC4CCCO4)c23)c1` (stereo not drawn) was run?
A: 0.782% (inactive)

Q: For `COc1ccc(NC(=O)c2cccn3c(-c4ccc(F)cc4)nnc23)c(OC)c1`, which inhibition is on record?
A: -7.15% (inactive)

Q: `O=C(O)c1ccccc1-c1ccccc1C(=O)Nc1ccccc1O` was tested. Which inhibition did it give?
A: 1.93% (inactive)

Q: Which inhibition does the source give for `O=C1CN2CC(c3ccccc3S2(=O)=O)N1Cc1ccccc1` (stereo not drawn) here?
A: -1.24% (inactive)

Q: `COCCNC(=O)c1cc(-c2ccn(C3CCCC3)n2)n2ccccc12` was tested. Which inhibition did it give?
A: -0.227% (inactive)

— PubChem BioAssay AID1645859 (Buhrlage Lab, Dana-Farber Cancer Institute and Novartis …, 2021)
